Screening data as filed in PubChem BioAssay.
p53ts 39C tox – p53ts cell cytotoxicity, nonpermissive temperature; Potency, µM (titrated, usually from 46.1 µM), for the others: top-dose activity change, negative = cell killing, hits mostly cytotoxic; H1299-p53A138V viability at 39C, ATP luminescence, 24 h; 130,000 tested, 1.5% active; also: % is scaled to controls: 0 for no effect and ±100 for the full control effect; nearly all actives have a fitted effect of over 55% in size
Tau fil binding – binders of human tau filaments; recombinant tau filaments, thioflavin S fluorescence, 15 h; filaments grown with octadecylsulfate alongside compound; Potency, µM (series often up to 57.1 µM), for the others: at the top dose activity change, negative = inhibition; 71,000 tested, 2% active; AID 596;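 also: % is scaled to controls: 0 for no effect and ±100 for the full control effect; actives lower thioflavin S fluorescence by blocking filaments or displacing dye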
Target sequence (P10636 whole entry, looked up): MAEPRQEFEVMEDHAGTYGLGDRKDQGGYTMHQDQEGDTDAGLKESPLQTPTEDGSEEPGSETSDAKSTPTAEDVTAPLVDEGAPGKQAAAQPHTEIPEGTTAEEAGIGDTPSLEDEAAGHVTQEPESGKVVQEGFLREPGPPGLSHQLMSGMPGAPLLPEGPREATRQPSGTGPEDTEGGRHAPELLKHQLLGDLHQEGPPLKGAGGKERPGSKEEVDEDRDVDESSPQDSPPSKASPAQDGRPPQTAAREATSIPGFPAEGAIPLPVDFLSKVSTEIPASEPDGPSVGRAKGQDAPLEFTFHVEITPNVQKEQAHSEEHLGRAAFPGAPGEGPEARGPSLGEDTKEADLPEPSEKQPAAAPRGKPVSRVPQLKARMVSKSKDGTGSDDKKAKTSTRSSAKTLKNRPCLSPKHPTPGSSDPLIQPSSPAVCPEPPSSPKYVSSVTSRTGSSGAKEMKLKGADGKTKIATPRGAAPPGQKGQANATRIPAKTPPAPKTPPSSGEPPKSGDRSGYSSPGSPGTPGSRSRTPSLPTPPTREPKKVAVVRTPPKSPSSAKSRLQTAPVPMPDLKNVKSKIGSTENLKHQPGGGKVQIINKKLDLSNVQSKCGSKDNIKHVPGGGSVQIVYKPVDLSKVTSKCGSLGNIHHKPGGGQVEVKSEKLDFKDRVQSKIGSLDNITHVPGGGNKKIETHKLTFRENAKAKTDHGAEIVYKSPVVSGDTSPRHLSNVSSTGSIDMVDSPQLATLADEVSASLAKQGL
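Assay mix: 1 uM His-tagged tau, 30 uM sodium octadecylsulfate, thioflavine S dye in HEPES/NaCl/DTT buffer. Compound is added prior to the inducer. Fluorescence after 15 h at 37 C.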
Luciferase inh – inhibitors of firefly luciferase; P08659; purified firefly luciferase, luminescence, 8 min; Potency, µM (series often up to 57.1 µM), for the others: at the top dose activity change, negative = inhibition, hits mostly inhibitors; 72,000 tested, 2.2% active; AID 411; also: % is scaled to controls: 0 for no effect and ±100 for the full control effect; nearly all actives have a fitted effect of over 40% in size
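Inhibition of light generation by firefly luciferase from ATP and luciferin was profiled with concentration-response curves per sample, ATP held at 10 uM within the enzyme's linear range. Plates were read by luminescence after an 8-minute ambient incubation.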
p53ts 32C tox – kills p53ts cells at the permissive temperature | 130,000 tested, 0.93% active | Potency, µM (top dose mostly 46.1 µM), without a hit: at the top dose activity change, negative = cytotoxicity, hits mostly cytotoxic | H1299-p53A138V at 32C, ATP luminescence viability, 24 h | AID 924;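 also: 0% = DMSO and -100% = full killing by reference compound; nearly all actives have a fitted effect of over 55% in size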
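H1299-p53 A138V cells (temperature-sensitive p53) exposed 24 h to up to 46 uM compound at 32C, where p53 is wild-type in conformation. Viability read as ATP luminescence and normalised to DMSO and 100 uM tamoxifen. AC50 fitted with the Hill equation.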
Imprint erasure – inducers of genomic imprint erasure in mouse ES cells | mouse ES Peg3-LacZ reporter, beta-gal luminescence, 40 h | 110,000 tested, 0.02% active | Potency, µM (top dose mostly 60.7 µM), for inactives: at the top dose activity change, positive = activation, actives largely listed as activators
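Imprint erasure is scored as LacZ activity from the silenced maternal Peg3 allele in feeder-free female ES cells cultured 40 h with LIF. Luminescence is normalized to in-plate negative controls and fitted to the Hill equation.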
Numbers without * were called inactive; i = inactive; ? = inconclusive; . = no result given; ! = not confirmed by another sample; [ ] = remark or other dose. A selection: hits, their analogues and other compounds. The true share with any hit is near 3.4%. Calls follow the shape of the dose curve; as a rule, active = well fitted curve in the direction sought with a large enough effect; inconclusive = small, poorly fitted or top-dose-only effect, or another doubt; inactive = no such curve, though single readings can be large; an effect the other way counts as inactive or inconclusive. Potency is read from the fitted curve at half-maximal effect.

SMILES	p53ts 39C tox	Tau fil binding	Luciferase inh	p53ts 32C tox	Imprint erasure
O=C1C(=O)N(Cc2ccc(Cl)c(Cl)c2)c2ccccc21	6.3µM*	32µM*	1%	?	-32%
COc1ccc(N2CCN(C(=O)C(Cc3ccccc3)n3cccc3)CC2)cc1 (configuration not stated)	13%	13µM*	-1%	35%	-15%
CC(C)CC(/C(O)=C(\C#N)c1nc2ccccc2[nH]1)N1C(=O)c2ccccc2C1=O (configuration not stated)	29%	13µM*	3%	17%	-8%
COc1ccc(-c2nn(-c3ccccc3)cc2/C=N/n2cnnc2)cc1OC	-14%	9%	?	-3%	-9%
CCOc1ccc(C(=O)Nc2cccc(NC(=O)c3ccco3)c2)cc1Cl	1%	.	.	-1%	-17%[10.9 µM]
CSc1nc(=O)c2c(n1C)NC(=O)CC2c1cc(F)cc(F)c1 (configuration not stated)	-11%	.	.	1%	-11%[10.9 µM]
O=C(Nc1cc(NC(=O)c2ccccc2)c(C(=O)O)cc1C(=O)O)c1ccccc1	5%	.	.	8%	-6%
Cc1ccc(C(=O)Nc2ccccc2C(=O)O)cc1S(=O)(=O)N1CCCCCC1	4µM*	.	.	7.9µM*	-19%[10.9 µM]
CCOc1ccc(NC(=O)/C=C/c2ccccc2)c([N+](=O)[O-])c1	1%	.	.	.	.
COc1ccc(/C=C/C(=O)c2ccc(O)cc2O)cc1OC	73%	.	.	?	6%
COc1ccc(NC(=O)Nc2cc(C)ccn2)cc1	6.3µM*	16%	1.6µM*	7.9µM*	-53%
CC(C)c1ccc2oc(-c3ccc(N)cc3)nc2c1	6.3µM*	?	1.3µM*	6.3µM*	-53%
Cc1ccc(NC(=O)C2CCCN(c3ncnc4c3nc3n4CCCCC3)C2)cc1F (configuration not stated)	.	.	.	3%	.
C#CC[N+](C)(C)CCCCCCCCCC	-22%	.	.	16%	.
Cc1ccc(-n2c(SCC(=O)NCc3ccccc3)nc3n[nH]c(C)c3c2=N)cc1Cl	20µM*	.	.	6%	-1%[10.9 µM]
CCCCCc1nn2cc(-c3ccccc3)nc2s1	10µM*	.	.	?	-40%[10.9 µM]
CC(=O)O[C@H]1C(=O)[C@@]2(C)[C@H]([C@H](OC(=O)c3ccccc3)[C@]3(O)C[C@H](OC(=O)[C@H](O)[C@@H](NC(=O)c4ccccc4)c4ccccc4)C(C)=C1C3(C)C)[C@]1(OC(C)=O)CO[C@@H]1C[C@@H]2O	36%	-24%	16µM*	17%	-16%
CCc1ccc(NC(=O)CSc2ccc(-c3sc(-c4ccccc4)nc3C)nn2)cc1	-18%	.	.	0%	-10%[10.9 µM]
Cc1ccnc(Nc2nc3ccccc3o2)n1	7.9µM*	-8%	6.3µM*	5µM*	-91%
CCOC(=O)Cc1nnc2c(Nc3ccc(Cl)cc3)nc3nonc3n12	-17%	16µM*	5%	8%	-10%
O=C1c2ccccc2C(=O)c2c(Nc3cc4c5c(ccc6c7ccc8c9c(cc(Nc%10cccc%11c%10C(=O)c%10ccccc%10C%11=O)c(c3c56)c97)-c3ccccc3C8=O)C(=O)c3ccccc3-4)cccc21	8%[9.22 µM]	3.2µM*	-1%[11.4 µM]	3%[9.22 µM]	-1%[10.9 µM]
CCc1ccccc1-n1c(SCC(=O)Nc2ccc(C)cc2)nc2n[nH]c(C)c2c1=N	-6%	.	.	-17%	-12%[10.9 µM]
Cc1nc2cnc(Oc3ccccc3)nc2n(C2CC2)c1=O	5%	0%	0%[11.4 µM]	1%	-18%
CCn1cnc2cc(NCc3nc4ccccc4n3C)ccc21	?	7%	13µM*	16µM*	-92%
COc1ccc(/C=C/C(=O)Nc2ccccc2C(=O)O)cc1OC	13µM*	.	?	?	-59%
SMILES	p53ts 39C tox	Tau fil binding	Luciferase inh	p53ts 32C tox	Imprint erasure
O=C1c2ccccc2C(=O)c2c(Nc3ccc4c5c(cccc35)C(=O)c3ccccc3-4)cccc21	-19%[9.22 µM]	-11%[11.4 µM]	2%[11.4 µM]	4%[9.22 µM]	-4%[10.9 µM]
CC(=O)/C=C(\C)Nc1ccc(-c2cnc(-c3ccccc3)o2)cc1	?	152%[11.4 µM]	10µM*	-30%	-17%
COc1ccc(-c2nsc3c(N4CCCC4)ncnc23)cc1	?	6%	0.79µM*	?	-15%
O=C1CSC(=Nc2ccccc2Cl)N1	4%	-6%	-6%	-10%	-4%
COc1ccccc1-c1ccc(NC2CCCCC2)nn1	?	-6%	13µM*	?	-29%
CCC(C)n1c(-c2cccs2)nc2nc3ccccc3nc21 (configuration not stated)	-6%	13µM*	-3%	7%	-9%
CC1CCCN(Cc2nc3c(c(=O)n(C)c(=O)n3C)n2Cc2c(F)cccc2Cl)C1 (configuration not stated)	-10%	214%	6.3µM*	-25%	-33%
CC(=O)OC[C@@H]1O[C@@H](O/N=C2/C[C@@H](O)[C@@H](O)[C@@H]3[C@@H]4C(=O)N(C(C)(C)C)C(=O)[C@H]4CC[C@@H]23)[C@H](OC(C)=O)[C@H](OC(C)=O)[C@@H]1OC(C)=O	17%[9.22 µM]	.	0%[11.4 µM]	7%[9.22 µM]	.
COc1cc(C(=O)O)ccc1OCC(=O)N1CCOCC1	-3%	-4%	1%	-1%	-62%
CCCN(CCC)S(=O)(=O)c1ccc(C(=O)Nc2cccc(-c3nc4ccccc4[nH]3)c2)cc1	-16%	.	.	-6%	22%[10.9 µM]
Cc1ccccc1Nc1ncnc2c1cnn2-c1ccccc1	9%	-10%	13µM*	-25%	-17%
CC(C)(C)OC(=O)N1CCC(c2c(C(=O)NCCN3CCC(Cc4ccccc4)CC3)cnn2-c2cccc(Cl)c2)CC1	20µM*	.	.	?	-23%[10.9 µM]
Cc1cc(C)c(Cn2c(C(O)c3ccccc3)nc3ccccc32)c(C)c1 (configuration not stated)	3.2µM*	.	.	-16%	25%[10.9 µM]
CC(=O)Nc1ccc2nc(-c3ccccn3)[nH]c2c1	6.3µM*	-10%	13µM*	4µM*	-78%
CC(C)CNC(=O)NC1C(NC(=O)NCC(C)C)N(C)C(=O)N1C (configuration not stated)	6.3µM*	1%	5µM*	5µM*	-62%
Cc1cc(C)cc(NC(=O)CCS(=O)(=O)c2ccc3nc(C)sc3c2)c1	-6%	.	.	7%	?
COc1ccc(-c2cc(C(F)(F)F)nc(S(=O)(=O)CCCC(=O)Nc3cccc(O)c3)n2)cc1OC	3.2µM*	.	.	?	-9%[10.9 µM]
COc1ccc(C(=O)Nc2c(F)c(F)c(F)c(F)c2F)c(OC)c1	-3%	28%	1%	-4%	-6%
COC(=O)c1ccc(C(=O)Nc2ccc(N)cc2N)cc1	3%	13µM*	-4%	-18%	.
CCOc1ccc(NC(=O)c2ncn(-c3ccccc3)n2)cc1	-23%	.	.	-12%	-7%[10.9 µM]
CC(C)c1nnc(NC(=O)c2nc(SCc3ccc(F)cc3)ncc2Cl)s1	-20%	.	.	-3%	-11%[10.9 µM]
COc1cc(C2c3c(oc4ccc(Cl)cc4c3=O)C(=O)N2Cc2ccco2)cc(OC)c1OC (configuration not stated)	-3%	-8%	4%	5%	-2%
